Screens (PubChem BioAssay)
KB-V1 MDR tox: kills drug-selected multidrug resistant KB-V1 cells; KB-V1 MDR cells viability, CellTiter-Glo, 72 h; AID 1347076; Potency, µM (top dose mostly 46.1 µM), most hits filed as cytotoxic; 400,000 compounds, 3.4% hits; note: potency is the fitted concentration of half-maximal effect; % is set by controls: 0 for no effect and ±100 for the full control effect; nearly all actives have a fitted effect of over 60% in size
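Cells of the MDR subline KB-V1 are plated, dosed with compound at multiple concentrations, and incubated 72 h at 37 degrees C; CellTiter-Glo is then added and luminescence read after 10 min.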
KB-3-1 tox: KB-3-1 parental cell cytotoxicity; KB-3-1 viability, CellTiter-Glo ATP luminescence, 72 h; Potency, µM (doses to about 46.1 µM), actives largely listed as cytotoxic; 400,000 compounds, 1.4% hits; AID 1347075; note: potency is the fitted concentration of half-maximal effect; % is set by controls: 0 for no effect and ±100 for the full control effect; nearly all actives have a fitted effect of over 60% in size
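Cytotoxicity in the drug-sensitive parental line KB-3-1 was scored as loss of CellTiter-Glo luminescence following 72 h incubation with compound. Values come from curve fitting of normalized concentration-response data.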
IL-1B inflam inh: inflammasome signaling inhibition, IL-1 beta readout; activity change, % at 57.5 µM; THP-1 LPS/ATP IL-1B secretion, AlphaLISA, 16 h; stronger effect = lower value; 360,000 compounds, 4.7% hits; in the data active = activity change below about -50%; inconclusive = mostly about -30% to -49%; note: % is set by controls: 0 for no effect and ±100 for the full control effect
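THP-1 cells pretreated 1 hr with compounds (up to 57.5 uM final), then stimulated with LPS (250 ng/mL final) plus ATP (1.25 mM final); secreted IL-1B measured by AlphaLISA after 16 hr, decreased signal indicating inhibition.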
MCF10A rereplic: induces DNA re-replication in MCF 10a normal breast cells | MCF 10A DNA re-replication, Hoechst nuclear intensity, 48 h | 350,000 compounds, 2.9% hits | AID 624296 | Potency, µM (doses to about 46.1 µM), for the others: at the top dose activity, positive = re-replication, usual class: activators; note: potency is the fitted concentration of half-maximal effect; % of control where 0% means no effect; nearly all actives have a fitted effect of over 50% in size
SW480 rerep: inducers of DNA re-replication in SW480 colon cancer cells | SW480 DNA re-replication, Hoechst DNA content imaging, 48 h | Potency, µM (titrated, usually from 46.1 µM), without a hit: top-dose re-replication activation, hits mostly activators | 340,000 compounds, 1.8% hits; note: potency is the fitted concentration of half-maximal effect; % of control where 0% means no effect; nearly all actives have a fitted effect of over 55% in size
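Image-based DNA-content assay: after two days of treatment, nuclei were labelled with the DNA dye Hoechst and imaged, and hits were compounds raising the count of nuclei showing high fluorescence intensity.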
An asterisk follows results filed as active; [ ] = another dose, or the depositor's remark. Only some compounds are listed: those with a hit (about 9.9% of all), similar ones and a draw of the others. Unless noted, calls come from the whole dose curve; as a rule, active = well fitted curve in the direction sought with a large enough effect; inconclusive = small, poorly fitted or top-dose-only effect, or another doubt; inactive = no such curve, though single readings can be large; an effect the other way counts as inactive or inconclusive.

For O=C(NCc1ccccc1)C(c1ccccc1)N(Cc1ccc2c(c1)OCO2)C(=O)Cc1cccs1 (centres undefined) the results were KB-V1 MDR tox 13µM*, KB-3-1 tox inactive, IL-1B inflam inh -26, MCF10A rereplic inconclusive and SW480 rerep 5%.
`CC(C)C(c1nnnn1C1CCCC1)N(C)C1CCCCC1` (centres undefined) gave KB-V1 MDR tox 18µM*, KB-3-1 tox inactive, IL-1B inflam inh -9, MCF10A rereplic -6% and SW480 rerep -8%.
Screening CC(C)OC(=O)N(C)C[C@@H]1OCc2cn(nn2)CCCC(=O)N([C@H](C)CO)C[C@H]1C returned KB-V1 MDR tox inconclusive, KB-3-1 tox inconclusive and IL-1B inflam inh 18.
C=C(C)CNC(=S)NNC(=O)c1ccco1 was read as KB-V1 MDR tox inactive, KB-3-1 tox inactive, IL-1B inflam inh -8, MCF10A rereplic 16µM* and SW480 rerep 1.8µM*.
For O=c1cc(-c2ccccc2)[nH]n1-c1ccc([N+](=O)[O-])cc1 the results were KB-V1 MDR tox inconclusive, KB-3-1 tox inconclusive, IL-1B inflam inh -64*, MCF10A rereplic 15µM* and SW480 rerep 23%.
`COc1ccc(/C=C(/C(=O)c2cccs2)N2C=CC=CC2=C(C#N)C#N)cc1` gave KB-V1 MDR tox inactive, KB-3-1 tox inactive, IL-1B inflam inh -95*, MCF10A rereplic inconclusive and SW480 rerep inconclusive.
`Clc1ccc(C(c2nnnn2C2CCCC2)N2CCSCC2)cc1` (centres undefined) gave KB-V1 MDR tox inactive, KB-3-1 tox inactive, IL-1B inflam inh -62*, MCF10A rereplic 21µM* and SW480 rerep -3%.
Screening CCOC(=O)CC(NC(=O)c1cc2cccc(OC)c2oc1=O)c1ccc(OC)cc1 (centres undefined) returned KB-V1 MDR tox inactive, KB-3-1 tox inactive, IL-1B inflam inh 11, MCF10A rereplic -7% and SW480 rerep -15%.
NC(=O)/C=C\C(=O)Nc1cccc(C(F)(F)F)c1 was read as KB-V1 MDR tox inactive, KB-3-1 tox inactive, IL-1B inflam inh -105*, MCF10A rereplic 15% and SW480 rerep 1%.
`COc1ccc(C(=O)N/N=C/c2ccc3cccc(OCc4ccccc4)c3n2)cc1` gave KB-V1 MDR tox inactive, KB-3-1 tox inconclusive, IL-1B inflam inh 138, MCF10A rereplic 21% and SW480 rerep 1%.
For O=C(NC1CCCCC1)C1CC(=O)N(CCc2ccc(F)cc2)C1 (centres undefined) the results were KB-V1 MDR tox inactive, KB-3-1 tox inactive, IL-1B inflam inh -9, MCF10A rereplic 10% and SW480 rerep -12%.
For O=C(Nc1cc(Cl)cc(Cl)c1)c1ccc(Cn2c(=O)[nH]c3ccsc3c2=O)cc1 the results were KB-V1 MDR tox inactive, KB-3-1 tox 16µM*, IL-1B inflam inh inconclusive, MCF10A rereplic 23µM* and SW480 rerep 8%.
For CCN(CCCNC(=O)c1cc2c(-c3cccc(OC)c3)nn(C)c2s1)Cc1ccccc1 the results were KB-V1 MDR tox inactive, KB-3-1 tox inactive, IL-1B inflam inh -84*, MCF10A rereplic inconclusive and SW480 rerep inconclusive.
`COc1ccc(C(=O)Nc2ccccc2N2CCOCC2)cc1[N+](=O)[O-]` gave KB-V1 MDR tox 21µM*, KB-3-1 tox inactive, IL-1B inflam inh -1, MCF10A rereplic 3% and SW480 rerep -105%.
For Cc1ccc2[nH]cc(C(=O)CCl)c2c1 the results were KB-V1 MDR tox inconclusive, KB-3-1 tox inconclusive, IL-1B inflam inh -101*, MCF10A rereplic inconclusive and SW480 rerep inconclusive.
Screening O=C(Nc1ccc2nc(-c3ccc4nc[nH]c4c3)[nH]c2c1)c1cccs1 returned KB-V1 MDR tox inactive, KB-3-1 tox inactive, IL-1B inflam inh -21, MCF10A rereplic inconclusive and SW480 rerep 3%.
FC(F)(F)c1cc(-c2ccccc2)nc(N2CCCCC2)n1 was read as KB-V1 MDR tox inactive, KB-3-1 tox inactive, IL-1B inflam inh 15, MCF10A rereplic inconclusive and SW480 rerep -13%.
For Cc1cc(Br)ccc1NC(=O)CNC(=O)Cn1ncc(Cl)c(Cl)c1=O the results were KB-V1 MDR tox inconclusive, KB-3-1 tox 5.2µM*, IL-1B inflam inh -98*, MCF10A rereplic 1.2µM* and SW480 rerep inconclusive.
`COc1cccc(Cn2cnc(-c3ccccc3OC)c2-c2cc(C)cc(C)c2)c1` gave KB-V1 MDR tox inconclusive, KB-3-1 tox inconclusive and IL-1B inflam inh -3.
For CC[N+](CC)(CC)CC(=O)Nc1ccc(SC(F)F)cc1 the results were KB-V1 MDR tox inactive, KB-3-1 tox inactive, IL-1B inflam inh -96*, MCF10A rereplic 3% and SW480 rerep -8%.
Screening COC(=O)c1c(-c2ccc(F)cc2)csc1NC(=O)C1CCCO1 (centres undefined) returned KB-V1 MDR tox inconclusive, KB-3-1 tox inactive, IL-1B inflam inh -18, MCF10A rereplic inconclusive and SW480 rerep inconclusive.
For O=C(COC(=O)CCC1CCCC1)Nc1ccc(F)cc1 the results were KB-V1 MDR tox inactive, KB-3-1 tox inactive, IL-1B inflam inh -10, MCF10A rereplic -2% and SW480 rerep -2%.
For O=C(COc1ccc(F)cc1Br)Nc1ccccc1N1CCOCC1 the results were KB-V1 MDR tox 8.2µM*, KB-3-1 tox inactive, IL-1B inflam inh 3, MCF10A rereplic 0% and SW480 rerep 4%.
For CN(C)CC(C)(C)CNS(=O)(=O)CC12CCC(CC1=O)C2(C)C (centres undefined) the results were KB-V1 MDR tox inactive, KB-3-1 tox inactive, IL-1B inflam inh -3, MCF10A rereplic -176%[0.0737 µM] and SW480 rerep -9%.
For CC(C)(C)C(=O)Nc1ccc(C(=O)COC(=O)c2ccccn2)cc1 the results were KB-V1 MDR tox inactive, KB-3-1 tox inactive, IL-1B inflam inh 0, MCF10A rereplic -7% and SW480 rerep 1%.
COc1ccc(OC)c(S(=O)(=O)NC(=O)C2(C)CCN2C(=O)CC2CCCC2)c1 (centres undefined) was read as KB-V1 MDR tox inactive, KB-3-1 tox inactive and IL-1B inflam inh -8.
O=C(COC(=O)Cn1cc(C(F)(F)F)ccc1=O)NCc1ccccc1 was read as KB-V1 MDR tox inactive, KB-3-1 tox inactive, IL-1B inflam inh -8, MCF10A rereplic -3% and SW480 rerep -40%.
Screening CC1=CC(C)(C)N(S(=O)(=O)c2ccc(F)cc2)c2ccc(C)cc21 returned KB-V1 MDR tox 7.3µM*, KB-3-1 tox 23µM*, IL-1B inflam inh 37, MCF10A rereplic -5% and SW480 rerep -1%.
`O=C(NCc1ccco1)c1cccnc1Cl` gave KB-V1 MDR tox inactive, KB-3-1 tox inactive, IL-1B inflam inh 8, MCF10A rereplic -4% and SW480 rerep 2%.
